Among the data in the supplement of paper PMC6555819 are PBM binding z-score values, retold here.

Holding throughout (experiment): PBM binding z-score (relative to random genomic background probes); higher = stronger binding; sequences stand for … in GC…GCGATTGACAGCGTAGAATGAAGG
The test system of experiment [1] is RARb homodimer (NR concentration 270 nM). An outline of the steps:
(§1)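 Scanned fluorescence from custom Agilent 4×180K protein-binding microarrays was regression-normalized. Binding z-scores use random background probes as reference. Ligand-free nuclear receptor dimers were incubated on the arrays for 1 h and detected with antibodies against each partner (one per run).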

Experiment [2] relates to RARg:RXRa (NR concentration 270 nM, RXRa partner concentration 90 nM). The method in brief: as §1
Experiment [3] relates to RARg homodimer (NR concentration 270 nM). An outline of the steps: as §1
The subject of experiment [4] is RXRa DBDmut IVT, anti-RXR (DBD mutation: RXRa K156A/R161A, NR concentration 90 nM). The method in brief:
as §1

The subject of experiment [5] is RXRa homodimer (NR concentration 180 nM). An outline of the steps:
as §1

Experiment [6] deals with THRa:RXRa (NR concentration 90 nM, RXRa partner concentration 90 nM). An outline of the steps:
as §1

Experiment [7] has as its system THRa homodimer (NR concentration 90 nM). An outline of the steps:
as §1

Experiment [8] deals with VDR homodimer (NR concentration 270 nM). An outline of the steps: as §1

With ATCTCTAGGTGAAGTTCAGTGAAAGATCGATAGA, the PBM binding z-score was 1.53 in experiment [1]; 1.3 in experiment [2]; 1.46 in experiment [3]; 0.512 in experiment [4]; 0.437 in experiment [5]; 1.19 in experiment [6]. For the same sequence, the PBM binding z-score in experiment [7] stood at 0.0183; in experiment [8], 0.509.

As to ACTATTAGTTGACTTAGGGCACCCGATACGACGC, the PBM binding z-score in experiment [1] was determined as 0.58; in experiment [2] it was 0.574; in experiment [3], 0.897; in experiment [4], 0.79; in experiment [5], 0.316; in experiment [6], 0.993. Besides, the PBM binding z-score was found to be 0.664 in experiment [7] and 0.399 in experiment [8].

As for AGAATGAGGGCACGCTGAGTTGATAGCAGAGTAG, the PBM binding z-score in experiment [1] worked out at 1.3; in experiment [2], 2.28; in experiment [3] it was 2.15; in experiment [4], 2.2; in experiment [5] it was 1.7; in experiment [6], 2.53. In addition, the figures for the PBM binding z-score in experiment [7] and in experiment [8] were 0.735 and 2.08, respectively.

Consider CGAACTAGGTCACAGAGGTCAAAGTCCGTGCGTA, for which the PBM binding z-score in experiment [1] worked out at 5.38; in experiment [2], 7.57; in experiment [3], 7.52; in experiment [4], 3.54; in experiment [5], 8.15; in experiment [6], 4.58. Also, the figures for the PBM binding z-score in experiment [7] and in experiment [8] were 2.83 and 6.98, respectively.

As to CATACAGGGTCAGCTAGGCCAGATTAGGGACGGC, the PBM binding z-score in experiment [1] is 3.37; in experiment [2] it was 4.39; in experiment [3], 4.22; in experiment [4] it was 1.47; in experiment [5], 4.12; in experiment [6] it was 3.18. In addition, the PBM binding z-score was 1.09 in experiment [7] and 0.951 in experiment [8].

With GATACATGGTCAGCTAGAGGCCAGAGTATGGAAA, the PBM binding z-score is 0.679 in experiment [1]; 1.39 in experiment [2]; 0.818 in experiment [3]; -0.556 in experiment [4]; 0.128 in experiment [5]; -0.168 in experiment [6]. The values for the PBM binding z-score in experiment [7] and in experiment [8] were -1.01 and -0.418, respectively.

In the case of CCTCAAAGTTCAAGGTAACGTAACAGAAAGCAGC, the PBM binding z-score was 4.13 in experiment [1]; 5.48 in experiment [2]; 6.39 in experiment [3]; 4.29 in experiment [4]; 4.44 in experiment [5]; 3.32 in experiment [6]. For the same sequence, the PBM binding z-score amounted to 1.79 in experiment [7] and 3.65 in experiment [8].
